# Assay results published in PubChem BioAssay.
# Activity calls are given as the source filed them.
# Experiments:
# [1] = small molecules captured by biotinylated probe aFSTL3 – biochemical, small-molecule microarray, fluorescence 635/667, stem cell growth factor project, primary screen (AID 1064); details: higher = more signal;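 further: measures binding of the biotinylated anti-FSTL3 antibody to printed compounds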
# [2] = binders from COS7 lysate, DM2A8 probe, primary screen, torsin A project, cell lysate, small-molecule microarray, fluorescence 635/667 (AID 1065); details: higher = more signal, COS7 lysate expressing mutant human TOR1A
# [3] = small molecules captured by biotinylated probe aFGF2 – biochemical, small-molecule microarray, fluorescence 635/667, stem cell growth factor project, primary screen (AID 1067); details: higher = more signal;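 further: measures binding of biotinylated aFGF2 protein to printed compounds on slides; z-score merges feature fluorescence and signal-to-noise across triplicate slides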
# [4] = small molecules captured by biotinylated probe aFGF10 – biochemical, small-molecule microarray, fluorescence 635/667, stem cell growth factor project, primary screen (AID 1071); details: higher = more signal;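 further: score merges 667 nm spot intensity and signal to noise from triplicate slides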
# [5] = target: Neurogenic locus notch homolog protein 2 (Homo sapiens) (UniProt Q04721); experiment: small molecules binding Notch2 protein – biochemical, small-molecule microarray, 635 nm fluorescence, stem cell growth factors, primary screen (AID 1073); details: higher = more signal
# [6] = target: Pro-neuregulin-1, membrane-bound isoform (Homo sapiens) (UniProt Q02297); experiment: small molecules binding neuregulin-1 protein – biochemical, small-molecule microarray, fluorescence 635/667, psychiatric disease protein project, primary screen (AID 1075); details: NRG1 binding, 635 nm fluorescence, higher = more signal;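 further: score combines 667 nm spot fluorescence with signal to noise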
# [7] = test system: Neuregulin-1 EGF-like domain; experiment: small molecules binding NRG1 EGF domain – biochemical, small-molecule microarray, 635 nm fluorescence, primary screen (AID 1081); details: higher = more signal;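 further: binding of the protein to compounds printed on small-molecule microarray slides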
# [8] = FRG1 expression reporter modulators in myotubes – cell-based, C2C12 myotubes, firefly/Renilla luciferase, luminescence, FRG1 inhibition for FSHD, primary screen (AID 1084); details: FRG1 promoter luciferase, higher = more signal, called active from +8 up or from −8 down
# [9] = small molecules captured by biotinylated probe aFST – biochemical, small-molecule microarray, fluorescence 635/667, stem cell growth factor project, primary screen (AID 1086); details: higher = more signal;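 further: score merges 667 nm fluorescence with signal-to-noise of each printed compound spot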
# [10] = binders of probe aHhip on microarray, primary screen, stem cell growth factor project, biochemical, small-molecule microarray, fluorescence 635/667 (AID 1087); details: higher = more signal;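 further: score merges spot fluorescence at 667nm with spot signal to noise ratio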
# [11] = test system: PRMT1 (protein arginine N-methyltransferase 1); experiment: small molecules binding arginine methyltransferase PRMT1 – biochemical, small-molecule microarray, 635 nm fluorescence, primary screen (AID 1088); details: higher = more signal;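 further: binding of Prmt1 protein to compounds spotted on small-molecule microarray slides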
# [12] = growth effects on S. cerevisiae YJM789 – YJM789 clinical isolate, OD600, 24 h, basal, primary screen (AID 1089); details: higher = more signal, called active from +8 up or from −8 down;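 further: growth of clinical yeast isolate S. cerevisiae YJM 789 seeded 1000 cells per well; test concentration not given here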
# [13] = S. pombe growth modifiers, basal conditions – strain 972, OD600, 24 h, no modulator, primary screen (AID 1090);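 further: basal condition with compound alone and no growth modifier present; test concentration not given here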; details: S. pombe 972 growth, higher = more signal, called active from +8 up or from −8 down
# [14] = budding yeast growth modifiers under rapamycin – strain BY4716, OD600, 96 h, primary screen (AID 1091); further: test concentration not given here; details: S. cerevisiae BY4716 + rapamycin, higher = more signal, called active from +8 up or from −8 down
# [15] = target: Torsin-1A-interacting protein 2 (Homo sapiens) (UniProt Q8NFQ8); experiment: small molecules binding lysate-expressed LULL1 – cell lysate, human LULL1 lysate, 635/667 nm fluorescence, primary screen (AID 1092); details: small-molecule microarray, hLULL1 lysate binding, 635 nm fluorescence; higher = more signal;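 further: probe is lysate of COS7 cells overexpressing human LULL1; score merges per-feature 667 nm fluorescence with signal-to-noise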
# [16] = optical density change of DRC41 E. coli – strain DRC41, OD650, 24 h, E. coli filamentation project, primary screen (AID 1093);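 further: MC1000 strain lacking acrAB efflux and sulA so SOS filamentation is blocked; test concentration not given here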; details: E. coli DRC41 growth, higher = more signal, called active from +8 up or from −8 down
# [17] = probe aLefty2 binding to arrayed compounds – biochemical, biotinylated probe, 635/667 nm fluorescence, primary screen (AID 1094); details: small-molecule microarray, higher = more signal;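 further: score merges spot fluorescence near 667 nm with spot signal-to-noise ratio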
# [18] = test system: Noggin (protein binding on small-molecule microarray); experiment: small molecules binding Noggin protein – biochemical, 635/667 nm fluorescence, primary screen (AID 1095); details: 635 nm fluorescence, higher = more signal;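 further: score merges 667 nm feature fluorescence with signal to noise over triplicate slides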
# [19] = target: Neurogenic locus notch homolog protein 3 (Homo sapiens) (UniProt Q9UM47); experiment: small molecules binding NOTCH3 protein – biochemical, 635/667 nm fluorescence, primary screen (AID 1096); details: small-molecule microarray, 635 nm fluorescence, higher = more signal
# [20] = probe aEGFR binding to arrayed compounds – biochemical, biotinylated probe, 635/667 nm fluorescence, primary screen (AID 1097); details: small-molecule microarray, higher = more signal;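 further: probe is a biotinylated anti-EGFR antibody binding compounds printed on slides; score combines fluorescence near 667 nm and signal to noise of each spot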
# Chain of Neurogenic locus notch homolog protein 3 (Homo sapiens) (Q9UM47 whole entry, looked up): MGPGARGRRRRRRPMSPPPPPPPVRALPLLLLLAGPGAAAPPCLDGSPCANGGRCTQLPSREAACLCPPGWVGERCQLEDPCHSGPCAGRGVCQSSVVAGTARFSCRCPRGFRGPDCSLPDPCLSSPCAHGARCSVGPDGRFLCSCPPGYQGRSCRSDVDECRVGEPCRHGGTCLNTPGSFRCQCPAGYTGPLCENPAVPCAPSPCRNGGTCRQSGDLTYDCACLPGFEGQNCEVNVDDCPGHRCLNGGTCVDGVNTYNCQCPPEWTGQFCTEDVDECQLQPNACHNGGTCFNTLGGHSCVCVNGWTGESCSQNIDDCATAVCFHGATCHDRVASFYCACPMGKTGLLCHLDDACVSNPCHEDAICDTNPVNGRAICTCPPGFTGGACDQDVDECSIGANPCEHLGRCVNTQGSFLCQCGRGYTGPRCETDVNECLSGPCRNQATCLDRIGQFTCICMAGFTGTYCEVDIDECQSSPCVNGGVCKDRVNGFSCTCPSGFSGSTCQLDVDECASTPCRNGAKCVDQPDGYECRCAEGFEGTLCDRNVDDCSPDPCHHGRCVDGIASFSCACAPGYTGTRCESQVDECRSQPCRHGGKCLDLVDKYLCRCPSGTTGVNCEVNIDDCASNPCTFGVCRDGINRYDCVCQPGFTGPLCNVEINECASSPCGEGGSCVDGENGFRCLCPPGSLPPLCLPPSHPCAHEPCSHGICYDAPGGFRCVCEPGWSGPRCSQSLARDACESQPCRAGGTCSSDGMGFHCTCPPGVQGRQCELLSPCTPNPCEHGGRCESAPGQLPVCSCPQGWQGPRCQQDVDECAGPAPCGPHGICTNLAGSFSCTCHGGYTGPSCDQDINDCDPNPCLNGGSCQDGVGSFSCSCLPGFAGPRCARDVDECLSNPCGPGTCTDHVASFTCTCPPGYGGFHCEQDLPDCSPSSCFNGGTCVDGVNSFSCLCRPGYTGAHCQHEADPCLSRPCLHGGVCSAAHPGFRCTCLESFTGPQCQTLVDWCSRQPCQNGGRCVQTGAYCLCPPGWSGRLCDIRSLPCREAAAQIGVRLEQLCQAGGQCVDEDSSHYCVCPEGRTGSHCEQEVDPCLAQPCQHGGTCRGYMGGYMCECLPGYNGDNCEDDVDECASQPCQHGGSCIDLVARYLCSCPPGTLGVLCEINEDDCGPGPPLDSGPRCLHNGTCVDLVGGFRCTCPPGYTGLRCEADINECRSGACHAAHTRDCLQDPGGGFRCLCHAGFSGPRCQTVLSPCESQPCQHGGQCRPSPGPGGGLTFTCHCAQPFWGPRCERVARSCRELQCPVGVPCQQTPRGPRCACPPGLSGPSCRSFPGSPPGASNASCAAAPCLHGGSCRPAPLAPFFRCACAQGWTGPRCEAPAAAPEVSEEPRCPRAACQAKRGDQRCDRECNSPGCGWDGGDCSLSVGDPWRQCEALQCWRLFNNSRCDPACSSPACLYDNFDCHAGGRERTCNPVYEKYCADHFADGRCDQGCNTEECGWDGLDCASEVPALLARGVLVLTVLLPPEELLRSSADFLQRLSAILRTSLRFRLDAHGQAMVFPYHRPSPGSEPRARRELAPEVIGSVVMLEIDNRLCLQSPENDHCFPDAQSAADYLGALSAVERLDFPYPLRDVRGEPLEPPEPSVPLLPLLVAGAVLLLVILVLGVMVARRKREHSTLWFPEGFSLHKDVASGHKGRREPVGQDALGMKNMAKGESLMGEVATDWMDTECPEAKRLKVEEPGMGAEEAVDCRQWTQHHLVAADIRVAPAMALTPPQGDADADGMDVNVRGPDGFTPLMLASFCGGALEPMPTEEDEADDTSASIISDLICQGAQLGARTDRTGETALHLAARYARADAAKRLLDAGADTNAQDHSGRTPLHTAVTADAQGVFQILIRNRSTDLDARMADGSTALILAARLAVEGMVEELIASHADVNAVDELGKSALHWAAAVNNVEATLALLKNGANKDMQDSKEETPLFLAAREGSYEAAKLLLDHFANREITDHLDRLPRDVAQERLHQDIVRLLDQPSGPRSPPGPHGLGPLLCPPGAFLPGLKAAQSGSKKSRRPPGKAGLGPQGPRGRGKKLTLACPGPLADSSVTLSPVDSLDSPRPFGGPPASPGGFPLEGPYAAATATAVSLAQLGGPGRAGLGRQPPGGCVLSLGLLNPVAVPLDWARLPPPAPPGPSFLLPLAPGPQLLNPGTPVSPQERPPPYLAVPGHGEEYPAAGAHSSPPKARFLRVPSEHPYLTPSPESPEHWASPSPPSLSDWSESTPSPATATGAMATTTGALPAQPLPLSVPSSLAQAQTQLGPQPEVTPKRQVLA
# Chain of Torsin-1A-interacting protein 2 (Homo sapiens) (Q8NFQ8 whole entry, looked up): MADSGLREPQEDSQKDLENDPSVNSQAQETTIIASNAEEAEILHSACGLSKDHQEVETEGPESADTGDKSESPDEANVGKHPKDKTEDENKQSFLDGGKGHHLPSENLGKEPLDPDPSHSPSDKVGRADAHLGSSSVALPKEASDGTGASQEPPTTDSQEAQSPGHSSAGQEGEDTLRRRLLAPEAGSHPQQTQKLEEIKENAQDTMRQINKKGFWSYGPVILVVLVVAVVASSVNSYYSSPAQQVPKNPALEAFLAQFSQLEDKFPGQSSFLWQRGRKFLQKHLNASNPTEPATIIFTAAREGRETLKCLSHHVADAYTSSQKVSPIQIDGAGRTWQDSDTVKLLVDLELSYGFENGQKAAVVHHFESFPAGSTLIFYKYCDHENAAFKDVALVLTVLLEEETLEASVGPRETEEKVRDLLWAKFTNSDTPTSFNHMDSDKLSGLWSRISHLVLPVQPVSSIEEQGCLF
# Chain of Pro-neuregulin-1, membrane-bound isoform (Homo sapiens) (Q02297 whole entry, looked up, the tested form may be a part, canonical isoform): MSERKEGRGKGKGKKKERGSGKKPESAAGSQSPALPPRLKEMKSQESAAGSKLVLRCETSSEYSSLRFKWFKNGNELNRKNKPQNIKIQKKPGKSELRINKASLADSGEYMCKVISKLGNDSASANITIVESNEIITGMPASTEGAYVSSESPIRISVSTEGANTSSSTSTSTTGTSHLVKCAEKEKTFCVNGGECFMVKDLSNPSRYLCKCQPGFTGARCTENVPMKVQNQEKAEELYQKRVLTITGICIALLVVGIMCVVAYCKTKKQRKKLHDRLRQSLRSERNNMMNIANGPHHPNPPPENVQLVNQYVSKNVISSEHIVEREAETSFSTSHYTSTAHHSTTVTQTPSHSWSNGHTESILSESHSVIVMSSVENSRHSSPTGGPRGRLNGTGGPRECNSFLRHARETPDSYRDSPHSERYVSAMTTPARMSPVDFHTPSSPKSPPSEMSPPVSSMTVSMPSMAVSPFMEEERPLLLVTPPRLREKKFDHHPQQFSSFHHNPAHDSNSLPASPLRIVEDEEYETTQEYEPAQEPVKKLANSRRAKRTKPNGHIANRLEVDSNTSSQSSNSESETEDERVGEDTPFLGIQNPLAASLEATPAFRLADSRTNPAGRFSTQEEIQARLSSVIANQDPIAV
Compound,composite z-score [1],composite z-score [2],composite z-score [3],composite z-score [4],composite z-score [5],composite z-score [6],composite z-score [7],z-score [8],composite z-score [9],composite z-score [10],composite z-score [11],z-score [12],z-score [13],z-score [14],composite z-score [15],z-score [16],composite z-score [17],composite z-score [18],composite z-score [19],composite z-score [20]
O=C1O[C@H](c2ccccc2)[C@H](c2ccccc2)N2[C@H]1[C@@H](C(=O)Nc1nc3ccccc3s1)[C@]1(C(=O)Nc3ccc(C#CC4=CCCCC4)cc31)[C@H]2c1ccc(OCCO)cc1,-0.576,0.188,-0.0148,0.556,0.6,0.734,1.11,3.08 (inactive),1.21,0.0834,1.55,1.79 (inactive),1.42 (inactive),1.54 (inactive),3.26,0.476 (inactive),0.291,0.715,1.07,-0.118
O=C1OCC=C[C@H]2OC34C=CCN(c5ccc6ccccc6c5)C(=O)[C@H]3N(CCO)C(=O)[C@@H]4[C@@H]12 (stereo not given in full),0.982,-2.22,-0.166,-0.361,-1.4,1.7,1.39,1.18 (inactive),-0.127,-0.27,0.491,0.689 (inactive),0.0739 (inactive),-0.409 (inactive),0.951,-0.746 (inactive),-0.0841,-1.58,-0.127,-0.281
O=C1OCC=C[C@H]2OC34C=CCN(c5ccc(Cl)cc5)C(=O)[C@H]3N(CCCO)C(=O)[C@@H]4[C@@H]12 (stereo not given in full),0.768,-0.38,-0.0847,-0.573,-1.6,0.3,1.41,-0.0992 (inactive),-0.415,-0.277,0.631,0.0783 (inactive),-0.252 (inactive),0.0814 (inactive),2.56,1.3 (inactive),-0.0783,-0.996,-0.478,-0.28
NC(=O)NCC#Cc1ccc2c(c1)[C@]1(C(=O)N2)[C@H](c2ccccc2OCCO)N2[C@H](c3ccccc3)[C@H](c3ccccc3)OC(=O)[C@H]2[C@@H]1C(=O)N1CCCCCCC1,3.75,1.38,0.866,0.803,1.38,1.31,1.08,-1.7 (inactive),3.41,3.04,1.55,0.456 (inactive),-1.36 (inactive),1.49 (inactive),4.09,1.26 (inactive),1.79,1.8,1.11,1.21
COc1ccc(C(O)C2C=CC3C(=O)N(c4ccccc4)C(=O)C3N2Nc2ccccc2)c2ccccc12 (stereo not given),0.782,-0.141,-0.0201,0.354,0.945,0.724,1.04,-0.0953 (inactive),0.563,-0.163,0.802,-1.41 (inactive),1.81 (inactive),-0.0303 (inactive),2.23,-0.807 (inactive),0.189,-0.659,0.459,-0.0949
COC(=O)[C@@]1(Cc2ccc(F)cc2)[C@H]2c3cc(C(=O)N4CCCC4)n(CCc4ccc(OC)c(Br)c4)c3C[C@H]2CN1C(=O)c1ccccc1,0.502,1.27,0.266,0.832,1.83,1.55,1.29,-0.784 (inactive),1.94,1.68,1.4,0.0318 (inactive),1.53 (inactive),2.31 (inactive),3.52,-0.224 (inactive),0.436,-0.0473,1.03,0.324
CCCC[C@H]1C[C@@H]1[C@@H]1N(P(=O)(c2ccccc2)c2ccccc2)[C@](CO)(c2ccccc2)CC12CC2,0.488,-0.363,0.0231,0.106,1.44,0.936,1.05,0.273 (inactive),1.03,0.235,-0.153,-0.485 (inactive),-0.485 (inactive),5.22 (inactive),2.51,-1.08 (inactive),0.325,-0.686,-0.318,0.0585
CCN(CC)c1ccc(N2CC=CC34O[C@@H]5C=CCOC(=O)[C@@H]5[C@H]3C(=O)N(CCCCCO)[C@@H]4C2=O)cc1 (stereo not given in full),0.594,2.08,-0.129,-0.39,-0.866,1.42,1.53,-0.309 (inactive),-0.409,-0.0618,-0.456,-0.821 (inactive),-1.3 (inactive),-0.522 (inactive),2.74,1.29 (inactive),-0.138,-0.769,-0.589,-0.201
COCCOC(=O)N1C(=O)[C@@]2(c3ccccc31)[C@H](C(=O)N1CCCCCCC1)[C@H]1C(=O)O[C@H](c3ccccc3)[C@H](c3ccccc3)N1[C@@H]2c1ccccc1OCCO,3.82,1.77,0.679,0.684,1.3,1.84,1.38,-0.91 (inactive),3.36,3.52,1.53,0.749 (inactive),0.238 (inactive),5.75 (inactive),3.61,-0.737 (inactive),1.67,0.785,1.06,1.03
COc1ccc([Si](C)(C)[C@@H]2[C@@H](CCn3cc([C@H](O)c4ccccc4)nn3)O[C@]3(C(=O)N(C)c4ccccc43)[C@H]2C)cc1,-0.266,0.356,-0.0468,0.181,0.0572,0.0939,0.448,-1.31 (inactive),-0.108,-0.391,0.384,-0.842 (inactive),0.324 (inactive),-0.112 (inactive),1.96,-0.036 (inactive),-0.166,-0.133,-0.0523,-0.0828
